PMC7862700, “An all-to-all approach to the identification of sequence-specific readers for epigenetic DNA modifications on cytosine”

What was measured:
Assay in all cases: DAPPL (digital affinity profiling via proximity ligation, sequencing); 10 mM Tris-HCl pH 7.5, 50 mM NaCl, 1 mM DTT, 4% glycerol, room temperature, 30 min; GST-TFs on glutathione beads, 16-mer random dsDNA library, 0.1% formaldehyde crosslink after washing; high values mean tight binding
FEV = target: T1, FEV (Homo sapiens, UniProt Q99581 1-238); details: protein: recombinant; tags: N-terminal GST; dsDNA, one strand shown
T1 sequence: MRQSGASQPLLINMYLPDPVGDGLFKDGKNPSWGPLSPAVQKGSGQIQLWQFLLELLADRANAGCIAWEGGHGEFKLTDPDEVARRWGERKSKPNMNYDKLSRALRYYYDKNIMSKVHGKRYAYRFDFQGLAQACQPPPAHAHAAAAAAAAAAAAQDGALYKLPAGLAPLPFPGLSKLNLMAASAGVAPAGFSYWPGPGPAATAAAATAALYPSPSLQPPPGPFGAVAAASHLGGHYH
Procedure, shortened: (§1)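 Binding signal is each hexamer's read frequency for a factor divided by its frequency in the tag-only sample. The factors were GST-fused human transcription factors from yeast, captured on glutathione beads, DNA-barcoded and pooled with that sample. Pools were incubated with 200 nmole of a random double-stranded 16-mer DNA library in Tris/NaCl/DTT/glycerol buffer at room temperature for 30 min, then washed, crosslinked with 0.1% formaldehyde, proximity-ligated with BsaI/T4 ligase (1 h, 37 °C), PCR-amplified and sequenced on an Illumina NextSeq500.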

ETV5 = ETV5 (Homo sapiens, UniProt P41161 1-510); details: protein: recombinant; tags: N-terminal GST; dsDNA, one strand shown
Chain of ETV5 (P41161 whole entry): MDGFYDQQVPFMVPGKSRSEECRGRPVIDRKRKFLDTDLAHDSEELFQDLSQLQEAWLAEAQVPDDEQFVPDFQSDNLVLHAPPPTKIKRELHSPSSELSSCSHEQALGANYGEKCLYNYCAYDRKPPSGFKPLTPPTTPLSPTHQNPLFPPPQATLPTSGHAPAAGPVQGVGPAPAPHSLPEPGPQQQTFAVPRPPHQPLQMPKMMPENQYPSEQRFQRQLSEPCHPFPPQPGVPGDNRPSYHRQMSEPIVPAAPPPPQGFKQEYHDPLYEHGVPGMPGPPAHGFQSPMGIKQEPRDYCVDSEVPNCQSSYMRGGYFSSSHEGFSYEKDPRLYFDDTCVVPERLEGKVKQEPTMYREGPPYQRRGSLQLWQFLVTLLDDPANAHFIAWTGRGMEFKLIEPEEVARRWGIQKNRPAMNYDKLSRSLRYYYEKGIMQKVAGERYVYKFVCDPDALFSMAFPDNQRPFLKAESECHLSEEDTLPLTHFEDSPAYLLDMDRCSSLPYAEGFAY
Procedure, shortened: as §1

HSF1 = HSF1 (Homo sapiens, UniProt Q00613 1-529); details: protein: recombinant; tags: N-terminal GST; chain copies: 3; dsDNA, one strand shown
Chain of HSF1 (Q00613 whole entry): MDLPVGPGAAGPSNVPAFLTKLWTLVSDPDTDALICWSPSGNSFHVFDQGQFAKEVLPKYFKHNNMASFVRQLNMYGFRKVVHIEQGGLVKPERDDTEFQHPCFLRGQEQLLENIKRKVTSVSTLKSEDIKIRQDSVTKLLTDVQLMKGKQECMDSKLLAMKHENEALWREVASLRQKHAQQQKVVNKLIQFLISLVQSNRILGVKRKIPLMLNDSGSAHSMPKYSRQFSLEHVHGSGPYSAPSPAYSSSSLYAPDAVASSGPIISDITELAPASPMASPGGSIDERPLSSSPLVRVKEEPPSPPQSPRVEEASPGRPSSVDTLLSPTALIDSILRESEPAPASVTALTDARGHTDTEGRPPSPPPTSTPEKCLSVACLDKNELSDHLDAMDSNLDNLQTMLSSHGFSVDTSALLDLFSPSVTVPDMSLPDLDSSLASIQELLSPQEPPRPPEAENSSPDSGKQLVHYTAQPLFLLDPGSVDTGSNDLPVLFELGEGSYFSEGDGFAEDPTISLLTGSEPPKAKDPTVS
Procedure, shortened: as §1

SPIC = target: T2, SPIC (Homo sapiens, UniProt Q8N5J4 1-248); details: protein: recombinant; tags: N-terminal GST; dsDNA, one strand shown
T2 sequence: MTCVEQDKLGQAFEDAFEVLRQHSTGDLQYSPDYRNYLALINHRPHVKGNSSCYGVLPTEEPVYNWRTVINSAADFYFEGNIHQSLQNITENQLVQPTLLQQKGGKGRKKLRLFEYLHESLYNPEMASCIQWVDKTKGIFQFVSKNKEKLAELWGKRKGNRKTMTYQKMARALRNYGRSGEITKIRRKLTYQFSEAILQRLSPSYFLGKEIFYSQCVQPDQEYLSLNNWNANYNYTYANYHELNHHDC
Procedure, shortened: as §1

ELF4 = ELF4 (Homo sapiens, UniProt Q99607 1-663); details: protein: recombinant; tags: N-terminal GST; dsDNA, one strand shown
Chain of ELF4 (Q99607 whole entry): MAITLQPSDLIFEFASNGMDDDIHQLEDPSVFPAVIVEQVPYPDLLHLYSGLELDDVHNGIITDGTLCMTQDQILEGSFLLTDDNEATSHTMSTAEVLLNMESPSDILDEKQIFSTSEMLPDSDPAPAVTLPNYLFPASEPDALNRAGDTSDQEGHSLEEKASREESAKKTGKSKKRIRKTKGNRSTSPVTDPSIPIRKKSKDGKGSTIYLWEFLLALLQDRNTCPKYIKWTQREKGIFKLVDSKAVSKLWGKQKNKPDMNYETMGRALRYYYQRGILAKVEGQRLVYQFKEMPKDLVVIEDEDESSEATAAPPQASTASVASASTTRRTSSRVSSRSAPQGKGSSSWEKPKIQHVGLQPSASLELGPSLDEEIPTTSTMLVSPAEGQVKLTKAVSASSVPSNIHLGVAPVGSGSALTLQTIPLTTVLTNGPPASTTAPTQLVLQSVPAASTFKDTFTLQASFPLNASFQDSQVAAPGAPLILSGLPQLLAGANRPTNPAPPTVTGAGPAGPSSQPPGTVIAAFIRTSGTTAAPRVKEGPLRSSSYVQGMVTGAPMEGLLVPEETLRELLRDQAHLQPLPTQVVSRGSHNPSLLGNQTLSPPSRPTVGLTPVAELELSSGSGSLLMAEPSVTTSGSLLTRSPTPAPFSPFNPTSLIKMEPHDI
Procedure, shortened: as §1

ELK4 = target: T3, ELK4 (Homo sapiens, UniProt P28324-2 1-405); details: protein: recombinant; tags: N-terminal GST; dsDNA, one strand shown
T3 sequence: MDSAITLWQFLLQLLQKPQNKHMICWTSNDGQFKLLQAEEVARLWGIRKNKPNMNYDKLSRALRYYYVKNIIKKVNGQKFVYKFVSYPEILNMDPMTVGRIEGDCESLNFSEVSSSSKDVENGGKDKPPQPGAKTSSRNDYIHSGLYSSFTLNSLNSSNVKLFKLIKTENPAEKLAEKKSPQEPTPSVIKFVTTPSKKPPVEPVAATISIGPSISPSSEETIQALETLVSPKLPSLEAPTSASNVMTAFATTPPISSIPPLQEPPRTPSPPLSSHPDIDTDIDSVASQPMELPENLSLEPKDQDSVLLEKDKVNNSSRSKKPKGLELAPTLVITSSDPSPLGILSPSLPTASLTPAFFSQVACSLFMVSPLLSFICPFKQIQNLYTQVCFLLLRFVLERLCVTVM
Procedure, shortened: as §1

ETV2 = target: T4, ETV2 (Homo sapiens, UniProt O00321 1-342); details: protein: recombinant; tags: N-terminal GST; dsDNA, one strand shown
T4 sequence: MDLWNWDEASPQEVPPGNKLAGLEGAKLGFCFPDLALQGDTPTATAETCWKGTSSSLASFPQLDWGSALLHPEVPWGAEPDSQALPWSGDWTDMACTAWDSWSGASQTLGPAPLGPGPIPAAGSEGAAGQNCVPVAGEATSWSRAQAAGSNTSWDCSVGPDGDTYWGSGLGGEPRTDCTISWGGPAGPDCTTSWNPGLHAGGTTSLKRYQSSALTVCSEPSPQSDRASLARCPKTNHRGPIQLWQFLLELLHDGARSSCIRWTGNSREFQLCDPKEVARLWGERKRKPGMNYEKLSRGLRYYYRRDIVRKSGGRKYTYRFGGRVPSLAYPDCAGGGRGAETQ
Procedure, shortened: as §1

ELF3 = target: T5, ELF3 (Homo sapiens, UniProt P78545 1-371); details: protein: recombinant; tags: N-terminal GST; dsDNA, one strand shown
T5 sequence: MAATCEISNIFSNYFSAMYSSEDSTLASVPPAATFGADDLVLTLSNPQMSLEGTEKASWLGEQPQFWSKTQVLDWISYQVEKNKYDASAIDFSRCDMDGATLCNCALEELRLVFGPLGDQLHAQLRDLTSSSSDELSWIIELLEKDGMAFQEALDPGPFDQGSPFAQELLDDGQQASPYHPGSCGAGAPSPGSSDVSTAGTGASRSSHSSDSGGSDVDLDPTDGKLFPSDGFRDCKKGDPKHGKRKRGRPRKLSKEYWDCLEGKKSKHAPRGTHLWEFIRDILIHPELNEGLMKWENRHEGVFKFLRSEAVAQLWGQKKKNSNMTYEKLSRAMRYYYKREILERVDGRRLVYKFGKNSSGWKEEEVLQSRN
Procedure, shortened: as §1

CRX = CRX (Homo sapiens, UniProt O43186 1-299); details: protein: recombinant; tags: N-terminal GST; dsDNA, one strand shown
Chain of CRX (O43186 whole entry): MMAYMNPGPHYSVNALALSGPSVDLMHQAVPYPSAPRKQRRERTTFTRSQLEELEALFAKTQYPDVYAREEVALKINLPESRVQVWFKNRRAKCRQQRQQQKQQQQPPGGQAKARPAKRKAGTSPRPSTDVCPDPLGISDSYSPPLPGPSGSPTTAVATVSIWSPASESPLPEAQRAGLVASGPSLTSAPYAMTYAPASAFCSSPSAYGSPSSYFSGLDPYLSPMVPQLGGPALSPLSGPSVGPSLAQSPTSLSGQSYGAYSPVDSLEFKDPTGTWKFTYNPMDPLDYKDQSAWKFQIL
Procedure, shortened: as §1

ETV1 = ETV1 (Homo sapiens, UniProt P50549 1-477); details: protein: recombinant; tags: N-terminal GST; dsDNA, one strand shown
Chain of ETV1 (P50549 whole entry): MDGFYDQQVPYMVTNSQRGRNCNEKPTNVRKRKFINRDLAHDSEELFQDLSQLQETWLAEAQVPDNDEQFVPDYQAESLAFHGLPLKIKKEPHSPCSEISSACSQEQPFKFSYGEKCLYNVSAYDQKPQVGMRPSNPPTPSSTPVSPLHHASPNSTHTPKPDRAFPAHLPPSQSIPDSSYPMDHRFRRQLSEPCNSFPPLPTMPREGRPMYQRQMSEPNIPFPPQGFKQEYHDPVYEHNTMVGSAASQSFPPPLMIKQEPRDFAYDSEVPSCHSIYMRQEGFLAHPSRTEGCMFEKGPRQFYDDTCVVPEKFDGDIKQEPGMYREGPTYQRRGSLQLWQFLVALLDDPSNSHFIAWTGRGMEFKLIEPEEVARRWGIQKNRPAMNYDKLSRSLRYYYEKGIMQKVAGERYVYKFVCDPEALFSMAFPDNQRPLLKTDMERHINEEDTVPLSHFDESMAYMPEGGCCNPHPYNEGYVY
Procedure, shortened: as §1

ERF = target: T6, ERF (Homo sapiens, UniProt P50548 1-548); details: protein: recombinant; tags: N-terminal GST; dsDNA, one strand shown
T6 sequence: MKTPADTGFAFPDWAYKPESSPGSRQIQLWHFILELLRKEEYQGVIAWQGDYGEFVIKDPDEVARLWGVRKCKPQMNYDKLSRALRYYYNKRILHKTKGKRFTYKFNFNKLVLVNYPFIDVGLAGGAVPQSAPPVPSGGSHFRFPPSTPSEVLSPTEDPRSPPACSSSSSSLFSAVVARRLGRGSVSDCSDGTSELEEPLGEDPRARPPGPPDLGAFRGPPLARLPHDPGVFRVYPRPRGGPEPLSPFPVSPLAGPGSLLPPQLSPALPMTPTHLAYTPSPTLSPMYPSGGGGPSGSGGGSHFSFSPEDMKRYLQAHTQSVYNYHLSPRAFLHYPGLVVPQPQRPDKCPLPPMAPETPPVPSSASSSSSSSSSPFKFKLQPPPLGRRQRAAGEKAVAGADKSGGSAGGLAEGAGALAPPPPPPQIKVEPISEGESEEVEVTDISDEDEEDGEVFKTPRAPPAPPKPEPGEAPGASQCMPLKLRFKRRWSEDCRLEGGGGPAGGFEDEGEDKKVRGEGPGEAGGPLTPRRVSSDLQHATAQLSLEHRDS
Procedure, shortened: as §1

ETV3L = target: T7, ETV3L (Homo sapiens, UniProt Q6ZN32 1-361); details: protein: recombinant; tags: N-terminal GST; dsDNA, one strand shown
T7 sequence: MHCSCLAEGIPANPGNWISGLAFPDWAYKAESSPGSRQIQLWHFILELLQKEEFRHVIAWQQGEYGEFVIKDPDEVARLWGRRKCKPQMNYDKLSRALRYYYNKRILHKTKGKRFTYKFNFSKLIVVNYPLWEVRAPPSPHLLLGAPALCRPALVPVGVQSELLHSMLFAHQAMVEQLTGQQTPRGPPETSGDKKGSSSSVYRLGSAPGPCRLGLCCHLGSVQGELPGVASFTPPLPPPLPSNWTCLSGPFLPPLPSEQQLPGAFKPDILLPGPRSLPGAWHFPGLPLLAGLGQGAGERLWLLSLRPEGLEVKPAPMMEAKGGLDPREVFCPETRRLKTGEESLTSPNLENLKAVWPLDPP
Procedure, shortened: as §1

ETS2 = target: T8, ETS2 (Homo sapiens, UniProt P15036 1-469); details: protein: recombinant; tags: N-terminal GST; dsDNA, one strand shown
T8 sequence: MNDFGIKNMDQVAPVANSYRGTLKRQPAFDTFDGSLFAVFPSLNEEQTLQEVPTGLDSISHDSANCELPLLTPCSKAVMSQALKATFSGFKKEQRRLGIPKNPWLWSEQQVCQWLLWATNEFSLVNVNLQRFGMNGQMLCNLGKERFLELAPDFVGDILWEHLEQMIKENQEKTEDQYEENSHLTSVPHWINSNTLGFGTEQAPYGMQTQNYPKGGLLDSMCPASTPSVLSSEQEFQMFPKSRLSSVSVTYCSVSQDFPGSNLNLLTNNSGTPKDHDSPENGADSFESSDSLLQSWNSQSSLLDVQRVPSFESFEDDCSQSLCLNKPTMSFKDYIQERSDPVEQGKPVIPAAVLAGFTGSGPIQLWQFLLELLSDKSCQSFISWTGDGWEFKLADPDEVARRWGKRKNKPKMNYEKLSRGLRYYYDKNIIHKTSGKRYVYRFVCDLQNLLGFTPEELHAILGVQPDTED
Procedure, shortened: as §1

SPDEF = target: T9, SPDEF (Homo sapiens, UniProt O95238 1-335); details: protein: recombinant; tags: N-terminal GST; dsDNA, one strand shown
T9 sequence: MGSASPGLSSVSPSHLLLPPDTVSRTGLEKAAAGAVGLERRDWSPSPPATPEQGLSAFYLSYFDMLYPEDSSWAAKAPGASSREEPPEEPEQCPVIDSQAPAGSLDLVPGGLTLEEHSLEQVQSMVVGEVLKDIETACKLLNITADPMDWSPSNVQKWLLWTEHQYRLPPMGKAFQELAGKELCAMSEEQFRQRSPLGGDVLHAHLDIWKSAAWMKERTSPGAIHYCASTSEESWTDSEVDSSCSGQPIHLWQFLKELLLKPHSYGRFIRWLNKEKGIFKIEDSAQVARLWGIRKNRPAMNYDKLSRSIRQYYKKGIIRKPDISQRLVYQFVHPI
Procedure, shortened: as §1

ETV7 = target: T10, ETV7 (Homo sapiens, UniProt Q9Y603 1-341); details: protein: recombinant; tags: N-terminal GST; dsDNA, one strand shown
T10 sequence: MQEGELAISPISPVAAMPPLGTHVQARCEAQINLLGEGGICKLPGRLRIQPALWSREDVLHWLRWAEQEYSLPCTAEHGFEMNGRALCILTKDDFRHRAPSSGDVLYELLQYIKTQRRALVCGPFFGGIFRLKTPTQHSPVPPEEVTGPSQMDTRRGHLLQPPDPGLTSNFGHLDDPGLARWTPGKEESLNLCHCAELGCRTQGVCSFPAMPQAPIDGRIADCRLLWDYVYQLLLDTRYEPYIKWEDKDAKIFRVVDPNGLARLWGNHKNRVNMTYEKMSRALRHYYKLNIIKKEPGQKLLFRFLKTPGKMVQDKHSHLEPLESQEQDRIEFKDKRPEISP
Procedure, shortened: as §1

ELF5 = target: T11, ELF5 (Homo sapiens, UniProt Q9UKW6-2 1-255); details: protein: recombinant; tags: N-terminal GST; dsDNA, one strand shown
T11 sequence: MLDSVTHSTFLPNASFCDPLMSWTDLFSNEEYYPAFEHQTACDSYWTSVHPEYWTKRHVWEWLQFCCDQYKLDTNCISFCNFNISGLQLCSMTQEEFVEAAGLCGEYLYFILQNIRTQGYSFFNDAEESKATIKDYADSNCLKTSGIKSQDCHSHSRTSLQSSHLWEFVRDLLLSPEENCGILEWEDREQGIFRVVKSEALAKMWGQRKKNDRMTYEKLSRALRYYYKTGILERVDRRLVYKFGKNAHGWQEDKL
Procedure, shortened: as §1

ETV3 = target: T12, ETV3 (Homo sapiens, UniProt P41162-2 1-143); details: protein: recombinant; tags: N-terminal GST; dsDNA, one strand shown
T12 sequence: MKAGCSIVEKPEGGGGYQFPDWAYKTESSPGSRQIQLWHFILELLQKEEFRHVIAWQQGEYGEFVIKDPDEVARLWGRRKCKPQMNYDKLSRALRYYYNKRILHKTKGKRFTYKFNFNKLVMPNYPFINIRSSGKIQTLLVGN
Procedure, shortened: as §1

ETV6 = ETV6 (Homo sapiens, UniProt P41212 1-452); details: protein: recombinant; tags: N-terminal GST; dsDNA, one strand shown
Chain of ETV6 (P41212 whole entry): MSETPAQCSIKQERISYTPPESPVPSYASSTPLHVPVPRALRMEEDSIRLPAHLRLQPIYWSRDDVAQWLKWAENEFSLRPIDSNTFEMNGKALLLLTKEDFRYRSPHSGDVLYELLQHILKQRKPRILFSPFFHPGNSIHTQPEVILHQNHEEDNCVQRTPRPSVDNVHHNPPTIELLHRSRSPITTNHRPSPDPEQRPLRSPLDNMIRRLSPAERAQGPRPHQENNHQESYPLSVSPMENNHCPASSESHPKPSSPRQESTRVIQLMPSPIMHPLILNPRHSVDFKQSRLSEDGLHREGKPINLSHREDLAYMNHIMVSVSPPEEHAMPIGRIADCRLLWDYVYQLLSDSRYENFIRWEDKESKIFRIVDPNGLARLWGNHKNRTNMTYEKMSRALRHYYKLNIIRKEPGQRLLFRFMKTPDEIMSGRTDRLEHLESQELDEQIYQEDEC
Procedure, shortened: as §1

TCACTA was tested, and the binding signal (FEV) was 1.11 fold enrichment (6-mer frequency, TF over GST control), the binding signal (ETV5) was 1.06 fold enrichment (6-mer frequency, TF over GST control) and the binding signal (HSF1) was 1.16 fold enrichment (6-mer frequency, TF over GST control). For the same sequence, the binding signal (SPIC) was 1.16 fold enrichment (6-mer frequency, TF over GST control), the binding signal (ELF4) was 1.12 fold enrichment (6-mer frequency, TF over GST control) and the binding signal (ELK4) was 1.28 fold enrichment (6-mer frequency, TF over GST control). For the same sequence, the binding signal (ETV2) was 1.18 fold enrichment (6-mer frequency, TF over GST control), the binding signal (ELF3) was 1.19 fold enrichment (6-mer frequency, TF over GST control) and the binding signal (CRX) was 1.27 fold enrichment (6-mer frequency, TF over GST control). For the same sequence, the binding signal (ETV1) was 1.06 fold enrichment (6-mer frequency, TF over GST control), the binding signal (ERF) was 1.24 fold enrichment (6-mer frequency, TF over GST control) and the binding signal (ETV3L) was 1.18 fold enrichment (6-mer frequency, TF over GST control). For the same sequence, the binding signal (ETS2) was 1.25 fold enrichment (6-mer frequency, TF over GST control), the binding signal (SPDEF) was 1.07 fold enrichment (6-mer frequency, TF over GST control) and the binding signal (ETV7) was 1.23 fold enrichment (6-mer frequency, TF over GST control). The binding signal (ELF5) was 1.15 fold enrichment (6-mer frequency, TF over GST control), the binding signal (ETV3) was 1.05 fold enrichment (6-mer frequency, TF over GST control) and the binding signal (ETV6) was 1.06 fold enrichment (6-mer frequency, TF over GST control).
